From PubChem BioAssay AID1159580 (chemical genetic matrix, 2015)
The whole screen tested about 5,500 compounds, of which about 2,000 (36%) were called active. Not shown: some 18% with an inconclusive outcome. Rule as the data show it: active = normalized growth mostly below about 0.91 (no sharp cut-off); inconclusive = no clear call, values can overlap the other calls; inactive = mostly above about 0.92. Some of the results follow.

Test: chemical genetic growth profiling, strain panel (AID 1159580);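 also: tested at 20 µM; growth read once vehicle control cultures reached saturation at 30 °C; 1 = growth at the plate median or of vehicle wells; lower values mean less growth of the strain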
Settings: S. cerevisiae deletion strains, growth OD
[1] = locus YAR019C, strain CDC15, active compounds read low
[2] = locus YBL105C, strain PKC1, active compounds read low
[3] = locus YBR135W, strain CKS1, active compounds read low
[4] = locus YBR136W, strain MEC1, active compounds read low
[5] = locus YBR160W, strain CDC28, active compounds read low
[6] = locus YDL017W, strain CDC7, active compounds read low
[7] = locus YDL028C, strain MPS1, active compounds read low
[8] = locus YDL101C, strain DUN1, active compounds read low
[9] = locus YDL108W, strain KIN28, active compounds read low
[10] = locus YDL132W, strain cdc53, active compounds read low
[11] = locus YDL214C, strain PRR2, active compounds read low
[12] = locus YDR052C, strain DBF4, active compounds read low
[13] = locus YDR054C, strain cdc34, active compounds read low
[14] = locus YDR226W, strain ADK1, active compounds read low
[15] = locus YDR477W, strain SNF1, active compounds read low
[16] = locus YER123W, strain YCK3, active compounds read low
[17] = locus YER133W, strain GLC7, active compounds read low
[18] = locus YFL009W, strain cdc4, active compounds read low
[19] = locus YFL029C, strain CAK1, active compounds read low
[20] = locus YFR003C, strain YPI1, active compounds read low
[21] = locus YFR019W, strain FAB1, active compounds read low
[22] = locus YFR028C, strain CDC14, active compounds read low
[23] = locus YGR040W, strain KSS1, active compounds read low
[24] = locus YGR052W, strain FMP48, active compounds read low
[25] = locus YGR092W, strain DBF2, active compounds read low
[26] = locus YHR030C, strain SLT2, active compounds read low
[27] = locus YHR079C, strain IRE1, active compounds read low
[28] = locus YHR082C, strain KSP1, active compounds read low
[29] = locus YHR205W, strain SCH9, active compounds read low
[30] = locus YIL147C, strain SLN1, active compounds read low
[31] = locus YJL095W, strain BCK1, active compounds read low
[32] = locus YJL128C, strain PBS2, active compounds read low
[33] = locus YJL157C, strain FAR1, active compounds read low
[34] = locus YJR016C, strain ILV3, active compounds read low
[35] = locus YJR066W, strain TOR1 (second series), active compounds read low
[36] = locus YJR066W, strain TOR1, active compounds read low
[37] = locus YKL048C, strain ELM1, active compounds read low
[38] = locus YKL067W, strain YNK1, active compounds read low
[39] = locus YKL101W, strain HSL1, active compounds read low
[40] = locus YKL193C, strain SDS22, active compounds read low
[41] = locus YKL203C, strain TOR2, active compounds read low
[42] = locus YLR113W, strain HOG1, active compounds read low
[43] = locus YLR133W, strain CKI1, active compounds read low
[44] = locus YLR403W, strain SFP1, active compounds read low
[45] = locus YML070W, strain DAK1, active compounds read low
[46] = locus YMR001C, strain CDC5, active compounds read low
[47] = locus YMR205C, strain PFK2 (second series), active compounds read low
[48] = locus YMR277W, strain FCP1, active compounds read low
[49] = locus YNL006W, strain LST8, active compounds read low
[50] = locus YNL020C, strain ARK1, active compounds read low
[51] = locus YNL161W, strain CBK1, active compounds read low
[52] = locus YNL183C, strain NPR1, active compounds read low
[53] = locus YNL207W, strain RIO2, active compounds read low
[54] = locus YNL222W, strain SSU72, active compounds read low
[55] = locus YNL307C, strain MCK1 (second series), active compounds read low
[56] = locus YOL078W, strain AVO1, active compounds read low
[57] = locus YOL136C, strain PFK27, active compounds read low
[58] = locus YOR061W, strain CKA2, active compounds read low
[59] = locus YOR119C, strain RIO1, active compounds read low
[60] = locus YOR231W, strain MKK1, active compounds read low
[61] = locus YOR329C, strain SCD5, active compounds read low
[62] = locus YPL031C, strain PHO85, active compounds read low
[63] = locus YPL153C, strain RAD53, active compounds read low
[64] = locus YPL204W, strain HRR25, active compounds read low
[65] = locus YPL209C, strain IPL1, active compounds read low
[66] = locus YPL256C, strain CLN2, active compounds read low
[67] = locus YPR025C, strain CCL1, active compounds read low
[68] = locus YPR106W, strain ISR1, active compounds read low
[69] = locus YPR111W, strain DBF20, active compounds read low
[70] = strain NNK1, active compounds read low
[71] = strain TSCII, active compounds read low

Measured: normalized growth

Oc1ccc2c3c1O[C@H]1[C@@H](O)CC[C@@]4(O)C(C2)N(CC2CCC2)CCC314 (some centres not stated)
inactive: locus YAL040C, strain CLN3, active compounds read low 1.01 | locus YCL061C, strain MRC1 (second series), active compounds read low 0.998 | locus YDR150W, strain NUM1, active compounds read low 1.01 | locus YDR363W, strain ESC2, active compounds read low 1.01 | locus YER002W, strain NOP16, active compounds read low 1 | locus YMR263W, strain SAP30, active compounds read low 1 | locus YMR307W, strain GAS1, active compounds read low 0.998 | locus YNL128W, strain TEP1, active compounds read low 0.995 | locus YNL153C, strain GIM3, active compounds read low 1.01 | locus YNL175C, strain NOP13, active compounds read low 1.01 | locus YNL197C, strain WHI3, active compounds read low 1.03 | locus YNL224C, strain SQS1, active compounds read low 1.02 | locus YNL322C, strain KRE1, active compounds read low 1.01 | locus YOR083W, strain WHI5 (second series), active compounds read low 0.984 | locus YPL241C, strain CIN2, active compounds read low 1

O=C(c1ccc(Cl)cc1)N(Cc1ccccc1)Cc1cccnc1
inactive: [1] 0.994 | [2] 0.985 | [3] 0.989 | [4] 0.979 | [5] 0.986 | [6] 0.981 | [7] 0.989 | [8] 0.987 | [9] 0.98 | [10] 0.993 | [11] 0.866 | [12] 0.985 | [13] 0.987 | [14] 0.987 | [15] 0.886 | [16] 0.748 | [17] 0.868 | [18] 0.994 | [19] 0.996 | [20] 0.983 | [21] 0.801 | [22] 0.992 | [23] 0.874 | [24] 0.869 | [25] 0.865 | [26] 0.976 | [27] 0.96 | [28] 0.896 | [29] 0.918 | [30] 0.977 | [31] 0.862 | [32] 0.956 | [33] 0.845 | [34] 0.99 | [35] 0.853 | [36] 0.89 | [37] 0.965 | [38] 0.885 | [39] 0.905 | [40] 0.987 | [41] 0.944 | [42] 0.884 | [43] 0.905 | [44] 0.864 | [45] 0.859 | [46] 0.991 | [47] 0.885 | [48] 0.989 | [49] 1.01 | [50] 0.885 | [51] 0.994 | [52] 0.909 | [53] 0.986 | [54] 0.989 | [55] 0.885 | [56] 0.994 | [57] 0.877 | [58] 0.828 | [59] 0.915 | [60] 0.912 | [61] 0.991 | [62] 0.877 | [63] 0.851 | [64] 0.885 | [65] 0.988 | [66] 0.966 | [67] 0.984 | [68] 0.995 | [69] 0.998 | [70] 0.991 | [71] 0.995

O=S(=O)(c1ccc(Cl)cc1)N(Cc1cccnc1)Cc1ccc(Cl)cc1Cl
inactive: [1] 0.951 | [2] 0.966 | [3] 0.962 | [4] 0.95 | [5] 0.969 | [6] 0.968 | [7] 0.96 | [8] 0.967 | [9] 0.946 | [10] 0.929 | [11] 0.732 | [12] 0.924 | [13] 0.928 | [14] 0.938 | [18] 0.947 | [19] 0.942 | [20] 0.963 | [22] 0.94 | [25] 0.704 | [27] 0.55 | [28] 0.7 | [29] 0.583 | [30] 0.939 | [32] 0.958 | [33] 0.715 | [34] 0.949 | [37] 0.89 | [38] 0.745 | [39] 0.799 | [40] 0.941 | [43] 0.767 | [46] 0.963 | [48] 0.932 | [49] 0.959 | [50] 0.743 | [51] 0.968 | [53] 0.913 | [54] 0.961 | [55] 0.68 | [56] 0.946 | [57] 0.711 | [58] 0.787 | [60] 0.593 | [61] 0.96 | [65] 0.949 | [67] 0.952 | [68] 0.962 | [69] 0.975 | [70] 0.948 | [71] 0.927
active: [15] 0.537 | [16] 0.469 | [17] 0.57 | [21] 0.727 | [23] 0.518 | [24] 0.543 | [26] 0.465 | [31] 0.273 | [35] 0.586 | [36] 0.46 | [41] 0.408 | [42] 0.54 | [44] 0.549 | [45] 0.673 | [47] 0.713 | [52] 0.47 | [59] 0.428 | [62] 0.478 | [63] 0.42 | [64] 0.526 | [66] 0.674
